SMILES strings stand for the structures. Screen size: about 220,000 compounds; about 910 (0.41%) were called active. Many of the other results were omitted from the sample, so actives are more common in it than they were. Entries with a potency or affinity are not part of this list. Unmarked numbers belong to inactive results.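 Rule for the calls: active = primary inhibition above the hit cutoff, then over 50% inhibition at one or more dose response concentrations (cut at about 23% in these data, passing the limit was not always enough); inconclusive = conflicting primary data, or primary hits not chosen for dose response; inactive = low primary inhibition, or under 50% at every dose.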

This experiment deals with Aminopeptidase N (Plasmodium falciparum (isolate 3D7)) (UniProt O96935). As to the kind of experiment: P. falciparum M1AAP inhibitors, biochemical, fluorogenic H-Leu-NHMec substrate, 1536-well (AID 1445).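 Note: plate controls were DMSO full reaction for no effect and no enzyme background for full effect.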 Conditions: recombinant M1AAP, H-Leu-NHMec fluorogenic kinetic assay; at 30 µM, active compounds read high unless noted.
Sequence of Aminopeptidase N (Plasmodium falciparum (isolate 3D7)) (O96935 whole entry, looked up): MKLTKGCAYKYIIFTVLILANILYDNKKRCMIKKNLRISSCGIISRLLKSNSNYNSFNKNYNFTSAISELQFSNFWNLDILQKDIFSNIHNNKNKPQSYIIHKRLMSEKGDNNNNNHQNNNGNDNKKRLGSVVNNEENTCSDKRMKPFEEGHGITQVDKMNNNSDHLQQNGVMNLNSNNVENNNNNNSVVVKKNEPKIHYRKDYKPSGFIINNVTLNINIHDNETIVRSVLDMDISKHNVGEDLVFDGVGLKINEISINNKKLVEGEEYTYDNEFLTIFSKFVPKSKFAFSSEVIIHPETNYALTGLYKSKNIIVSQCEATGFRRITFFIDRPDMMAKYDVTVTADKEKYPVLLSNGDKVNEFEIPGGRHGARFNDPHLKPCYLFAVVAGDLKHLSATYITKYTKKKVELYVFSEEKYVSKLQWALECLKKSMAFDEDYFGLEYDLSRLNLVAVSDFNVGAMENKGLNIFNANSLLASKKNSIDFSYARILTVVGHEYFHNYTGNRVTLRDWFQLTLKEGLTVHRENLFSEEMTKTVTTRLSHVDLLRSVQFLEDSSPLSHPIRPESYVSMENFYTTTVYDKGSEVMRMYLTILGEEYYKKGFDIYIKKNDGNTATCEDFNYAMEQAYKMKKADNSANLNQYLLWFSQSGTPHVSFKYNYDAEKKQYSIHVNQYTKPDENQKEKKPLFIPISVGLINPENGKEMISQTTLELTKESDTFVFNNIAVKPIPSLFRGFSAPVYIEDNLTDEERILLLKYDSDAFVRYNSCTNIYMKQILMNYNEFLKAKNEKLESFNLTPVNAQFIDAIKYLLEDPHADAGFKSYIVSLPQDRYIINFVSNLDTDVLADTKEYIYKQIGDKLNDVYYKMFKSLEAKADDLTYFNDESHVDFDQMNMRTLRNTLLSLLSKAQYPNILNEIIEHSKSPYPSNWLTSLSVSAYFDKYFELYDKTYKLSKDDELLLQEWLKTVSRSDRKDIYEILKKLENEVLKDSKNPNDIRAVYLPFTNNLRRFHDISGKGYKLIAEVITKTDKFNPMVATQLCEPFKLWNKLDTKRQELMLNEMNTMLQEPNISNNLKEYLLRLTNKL
Usually inhibition stands for the change of the read-out against control, counted positive when it falls. As for `Cc1oc2cc(O)cc(O)c2c(=O)c1-c1ccc2c(c1)OCCCO2`, the inhibition was -10.6%.
As to `CCOC(=O)C1=C(c2ccccc2)Nc2ncnn2C1c1ccc(OC)c(OC)c1OC` (centres undefined), the inhibition was -1.38%.
For `COc1cc(/C=C/C(=O)O)cc(S(=O)(=O)Nc2cccc(SC)c2)c1OC`, the inhibition was 9.82%.
As for `COc1ccc(OC)c(S(=O)(=O)N2CCC(C(=O)NCc3ccccc3OC)CC2)c1`, the inhibition is 3.04%.
Take `CCCCCCCC(=O)NC1=NC(=O)C(C)(C)S1`: the inhibition was -0.69%.
Turning to `CCc1c(C)c2cc(Cl)c(O)c(CN(C)C)c2oc1=O`, the inhibition is -5.92%.
Turning to `O=S(=O)(c1ccc2ccccc2c1)N1CCN(C(=S)Nc2ccc(F)cc2)CC1`, the inhibition is 3.26%.
As for `O=c1[nH]c(N2CCOCC2)nc2c1CCCC2`, the inhibition is 15.6%.
With `Oc1ccc(-c2nc(=S)[nH][nH]2)cc1`, the inhibition is 44.3%.
Regarding `Cc1cccc(NC(=O)c2c(-c3ccccc3)noc2C)n1`, the inhibition is 3.16%.
With `Oc1ccc2ccccc2c1CNc1cnc2ccccc2c1`, the inhibition is 24.4% (active).
Under `COC(=O)N/N=C\c1ccc(OC(=O)c2ccco2)cc1` stands 5.66%; under `Cc1ccc(NC(=S)NC(=O)/C=C/c2ccco2)c(O)c1`, 10.8%; under `C/C(=N\NC(=O)COc1ccc(C(C)(C)C)cc1)c1ccc(OC(F)F)cc1`, 6.66%.
To `O=S(=O)(Nc1ncnc2sc3c(c12)CCC3)c1ccc(Cl)s1` belongs 20%; to `COc1ccc(-c2[nH]c(-c3cccc(OC)c3)nc2SCC(=O)NCc2ccco2)cc1`, 25.2% (active).
Consider `COc1ccc(NC(=O)C2CCN(S(=O)(=O)c3cccc4cccnc34)CC2)cc1OC`, for which the inhibition was 2.6%.
Regarding `Cc1ccc(C(c2nnnn2CCC(C)C)N2CCN(C)CC2)cc1` (centres undefined), the inhibition was -0.91%.
Consider `COC(=O)c1ccc(COc2ccc(/C=N/Nc3cccc(C(=O)O)c3)cc2)cc1`, for which the inhibition is 5.29%.
Regarding `COc1ccc(/C=C2/C(=N)N3C(=NC2=O)Sc2cc(S(C)(=O)=O)ccc23)cc1OC`, the inhibition was 4.37%.
Under `O=C(c1cccs1)c1ccc(-c2cccs2)s1` stands 15.2%; under `Oc1ccc(C2C(c3ccccc3)=NN=C(c3ccc(Cl)cc3)N2O)c(O)c1` (centres undefined), 12.1%.
To `CCS(=O)(=O)C(C)(CCl)C(=O)Nc1ccc(C(=O)OC)cc1` (centres undefined) belongs 3.92%; to `Cc1ccc(-n2c(=O)cc(N3CCc4ccccc4C3)[nH]c2=O)cc1`, 3.06%.

For the origin of these results see PubChem BioAssay AID1445 (SRMLSC, 2008).
